# pCIP destab = lowers stability of the mouse p/CIP coactivator protein | Q05BA5 | F442A p/CIP-EGFP cells, EGFP fluorescence, 16 h | decrease of EGFP signal, % at 10 µM | 0.01% of 290,000 active;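 active means EGFP signal decrease of at least 30% at 10 µM or well 3 SD below plate mean, unless failing retest; inactive means the rest, including hits failing retest or dose response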
# PHOSPHO1 inh = PHOSPHO1 (human) inhibition; recombinant PHOSPHO1, absorbance phosphatase assay; 1.1% of 290,000 active; Q8TCT1; inhibition, % at 13.3 µM; AID 1565; in the data active means inhibition above about 60%
# NadD inh = inhibitors of Staphylococcus aureus NadD; AID 602399; inhibition, % at 20 µM; purified NadD enzyme, colorimetric absorbance read-out; 0.78% of 360,000 active; in the data active means inhibition above about 26%
# UBC9 SUMO inh = SUMOylation inhibition. P63279. HTRF SUMOylation assay, SAE1/SAE2 + UBC9, in vitro. inhibition, % at 35 µM. 0.36% of 290,000 active. AID 2006; in the data active means inhibition above about 50%, passing the limit was not always enough
# * = called active by the depositor; x = not tested or not shown. Sampled rows, rich in hits. Any-hit rate of the full collection: about 1.8%.
SMILES,pCIP destab,PHOSPHO1 inh,NadD inh,UBC9 SUMO inh
O=C1N[C@@H](Cc2c[nH]c3ccccc23)COC(=O)[C@H](Cc2ccc(F)cc2)C/C=C\C[C@@H]1CC(=O)N(CCO)Cc1ccccc1,x,x,1,x
Cc1ccc(-c2csc3nnc(SCC(=O)N4CCN(Cc5ccccc5)CC4)n23)cc1,-13,74*,12,-3
Cc1cccc(OCc2n[nH]c(=S)n2C2CCCCC2)c1,-23,6,6,14
CC(C)(C)OC(=O)C[C@H]1C/C=C\C[C@@H](CC(=O)N[C@@H](CO)Cc2ccccc2)C(=O)N2CCC[C@@H]2COC1=O,x,x,-8,x
COc1ccc(Cc2c(N)nc(N)nc2N)cc1,-8,12,-7,10
CCOC(=O)c1csc(NC(=O)C2=COCCO2)n1,-8,71*,2,2
O=C(O)CONC(=O)c1cc(OCC(F)(F)F)ccc1OCC(F)(F)F,-5,22,8,14
O=S(=O)(c1ccccc1)c1nc(Nc2ccccc2N2CCOCC2)sc1Cl,-6,79*,-4,-40
Cc1ccc(C(=O)n2cnnc2N)cc1C,-1,61*,4,11
CC1=CC(C)C2C(=O)N(CCC[N+](C)(C)C)C(=O)C2C1 (centres undefined),-12,94*,3,10
CC(C)CC(=O)Nc1ccc(C(=O)COC(=O)C2=COCCO2)cc1,x,x,-2,x
CCOC(=O)C1(C)CCCN1C(=O)c1ccc(OC)c(OC)c1 (centres undefined),x,x,3,x
c1ccc2sc(SN3CCOCC3)nc2c1,4,66*,9,1
Nc1ccn([C@@H]2O[C@H](C(=O)N(CCC3=CCCCC3)CC3CC3)[C@@H](O)[C@H]2O)c(=O)n1,x,x,-6,x
O=C(CC1C(=O)NCCN1Cc1ccc(F)c(F)c1)NCCCn1ccnc1 (centres undefined),-20,24,1,-5
CCn1c(SCC(=O)c2ccc(O)c(O)c2)nnc1-c1ccccc1,-10,15,3,-3
O=C(CSC1=NS(=O)(=O)c2cc(F)ccc2N1)Nc1cccc(F)c1,x,x,0,x
CC(=O)c1cccc(S(=O)(=O)N2CCCC(c3nc4c(nnn4Cc4ccc(C)cc4)c(=O)[nH]3)C2)c1 (centres undefined),-8,24,6,21
COc1cc(C(Nc2ccccn2)c2ccc3ccc(C)nc3c2O)cc(OC)c1O (centres undefined),-5,73*,17,-16
O=C1COc2ccc(C(=O)CSc3nnc(-c4cccs4)n3Cc3ccccc3)cc2N1,-3,74*,10,29
Cc1ccc2nc(NNC(=O)c3ccc4c(c3)OCCO4)sc2c1,-2,-16,2,-3
Clc1cccc(-c2nnc(SC/C=C/c3ccccc3)n2Cc2ccco2)c1,4,21,9,2
Cc1ccnc2nc(C(=O)OCC(=O)c3ccc(NC(=O)CC(C)C)cc3)nn12,x,x,6,x
CCn1c(SCC(=O)c2cc(C)n(C)c2C)nnc1-c1ccccc1,2,62*,-2,4
CC(=O)Nc1ccc(OCc2cn(CC(=O)c3ccc(O)cc3)nn2)cc1,x,x,32*,x
SMILES,pCIP destab,PHOSPHO1 inh,NadD inh,UBC9 SUMO inh
S=c1[nH]nc(Nc2ccccc2Cl)s1,-1,68*,15,-5
O=C(c1ccc(N2CCOCC2)c([N+](=O)[O-])c1)N1CCCCC1,-4,74*,-8,-1
Nc1ccc2nc3c(=O)n(CCc4ccccc4)c(=O)[nH]c3nc2c1,-31,32,2,68*
Cc1cc(/C=C2\SC(=S)NC2=O)c(C)n1C,-27,88*,35*,8
COc1cc(/C=N/NC(=O)COc2c(C)cc([N+](=O)[O-])cc2C)ccc1OC(=O)c1ccccc1,-2,33,27,-12
C=CCn1c(CSc2nc3ccccc3s2)n[nH]c1=S,-8,106*,1,4
C=CCn1c(C(C)NC(=O)c2ccccc2)n[nH]c1=S (centres undefined),1,80*,-1,24
CC(C)NC(=O)N1Cc2cc(C(=O)NC3CCCC3)nc(-c3cccc(-c4cccnc4)c3)c2[C@@H]1CCO,x,x,-5,x
Cc1c(C(=O)NN2CCOCC2)cccc1[N+](=O)[O-],x,x,-7,x
CC(=O)Nc1cccc(-c2cccc3nccn23)c1,x,x,-1,x
O=C(/C=C/c1ccncc1)c1ccc(NC(=O)c2ccccc2F)cc1,-4,-6,10,70*
CCC(C(=O)NC1CCCCCC1)n1nc(C)c2c(C)n(-c3ccccc3)nc2c1=O (centres undefined),-10,65*,5,11
CN(C)c1ccc(Nc2nc(-c3cccnc3)cs2)cc1,-3,81*,-5,-6
CCC1Nc2ncnc(N3CCc4ccccc4C3)c2N(Cc2ccc(Cl)cc2)C1=O (centres undefined),x,x,27,x
